# Sm TGR inh = blocks Schistosoma mansoni thioredoxin glutathione reductase. purified TGR, DTNB reduction, TNB absorbance 405 nm. Potency, µM (highest dose often 114 µM), for the others: top-dose activity change, negative = inhibition, hits mostly inhibitors. actives 3% (n = 360,000). AID 485364; note: nearly all actives have a fitted effect of over 60% in size
#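 Kinetic colorimetric format: TGR-catalysed, NADPH-driven DTNB reduction monitored via TNB absorbance. Enzyme dispensed at 20 nM; compound exposure 15 min at room temperature before reaction start.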
# AmpC no deterg = blocks E. coli AmpC beta-lactamase in detergent-free assay; P00811; AmpC nitrocefin hydrolysis, absorbance 480 nm, 0.0001% Triton; Potency, µM (titrated, usually from 57.1 µM), for inactives: at the top dose activity change, negative = inhibition, most hits filed as inhibitors; actives 0.52% (n = 330,000); AID 485341;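 note: plate controls were no compound for no effect and no enzyme for full effect; nearly all actives have a fitted effect of over 20% in size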
# Target sequence (P00811 whole entry, looked up): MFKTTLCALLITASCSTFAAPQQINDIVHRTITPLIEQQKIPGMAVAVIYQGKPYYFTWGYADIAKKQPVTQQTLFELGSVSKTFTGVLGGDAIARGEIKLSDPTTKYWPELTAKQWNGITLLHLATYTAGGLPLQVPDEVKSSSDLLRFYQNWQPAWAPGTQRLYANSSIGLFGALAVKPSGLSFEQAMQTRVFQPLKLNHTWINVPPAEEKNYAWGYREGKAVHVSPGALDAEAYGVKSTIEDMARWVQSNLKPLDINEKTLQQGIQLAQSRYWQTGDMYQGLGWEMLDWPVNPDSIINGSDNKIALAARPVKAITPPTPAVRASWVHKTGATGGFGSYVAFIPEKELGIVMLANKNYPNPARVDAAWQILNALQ
#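 AmpC (5.3 nM in the dispensed reagent) in 20 mM phosphate pH 7.0 with 0.01% (detergent screen) or 0.0001% Triton X-100 was preincubated with compounds for 15 min at room temperature. Nitrocefin was then added from an 800 uM solution, and hydrolysis was followed at 480 nm.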
# AmpC inh detg = blocks E. coli AmpC beta-lactamase in detergent assay | P00811 | AmpC hydrolysis of nitrocefin, absorbance 480 nm, 0.01% Triton | Potency, µM (doses to about 114 µM), without a hit: at the highest dose activity change, negative = inhibition, hits mostly inhibitors | actives 0.041% (n = 370,000) | AID 485294;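 note: 0% = no-compound wells and -100% = no-enzyme wells; nearly all actives have a fitted effect of over 25% in size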
#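 AmpC (5.3 nM in the dispensed reagent) in 20 mM phosphate pH 7.0 with 0.01% (detergent screen) or 0.0001% Triton X-100 was preincubated with compounds for 15 min at room temperature. Nitrocefin was then added from an 800 uM solution, and hydrolysis was followed at 480 nm.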
# Numbers without * were called inactive; ? = inconclusive; . = not tested or not shown; [ ] = dose if it differs, or a comment. Compounds with a hit are over-represented: about 3.3% of the library has one in this group of screens. Calls come from the whole dose curve; as a rule, active = well fitted curve in the direction sought with a large enough effect; inconclusive = small, poorly fitted or top-dose-only effect, or another doubt; inactive = no such curve, though single readings can be large; an effect the other way counts as inactive or inconclusive. Unless noted, % is set by controls: 0 for no effect and ±100 for the full control effect; potency is the fitted concentration of half-maximal effect.
SMILES,Sm TGR inh,AmpC no deterg,AmpC inh detg
Cc1nc(N)c(C#N)c(-c2ccccc2)c1C,-22.7%,-22.8%,?
CSc1ncc(C(=O)Nc2ccccc2C(=O)c2ccccc2)c(C)n1,-10.6%,.,19.4%
Cc1ccc(C)c(S(=O)(=O)NCC(c2ccco2)S(=O)(=O)c2ccc(F)cc2)c1 (stereo unspecified),0.355µM*,.,12.5%
CCOc1ccccc1NC(=O)N1CCN(S(C)(=O)=O)CC1,6.5%,-15.8%,8.0%
O=c1[nH]c2cc([N+](=O)[O-])c(NCCO)c([N+](=O)[O-])c2[nH]1,4.4%,-9.6%,8.4%
CCCn1c(N)c(C(=O)CN(C)CC(=O)Nc2c(C)cc(C)cc2C)c(=O)[nH]c1=O,-1.5%,-4.5%,?
CS(=O)(=O)Nc1ccccc1C(=O)N1CCN(c2ccccc2)CC1,-17.4%,-15.1%,-2.9%
c1ccc(C[n+]2c(-c3ccccc3)csc2Nc2ccccc2)cc1,-0.8%,-22.0%,?
Cc1ccc(CSc2nc3ccccc3c(=O)n2Cc2ccco2)cc1,?,-36.4%,-6.9%
COc1cc(/C=N/Nc2nc3ccccc3[nH]2)cc(OC)c1O,-8.8%,-24.9%,-13.0%
CCOC(=O)N/N=C\c1ccc([N+](=O)[O-])o1,-29.1%,-28.6%,?
COc1ccc(NC(=O)CSc2nc3c(cc2C#N)CN(C)CC3)cc1,79.4µM*,.,0.7%
Cc1ccc(N2C(=O)CC(N3CCc4ccccc43)C2=O)cc1Cl (stereo unspecified),7.2%,-14.4%,4.2%
Oc1c(Br)cc(Br)cc1/C=N/Nc1ccc(Cl)nn1,-2.6%,-26.8%,3.5%
C[C@H](CO)N1C[C@H](C)[C@@H](CN(C)C(=O)NC2CCCCC2)Oc2ccc(NS(C)(=O)=O)cc2C1=O,.,4.1%,.
COc1ccc(CNC(=O)C2CCNCC2)cc1,44.7µM*,-13.6%,-1.9%
Cc1csc(NC(=O)/C=C/c2ccco2)n1,50.1µM*,-21.4%,-2.1%
COc1ccc(S(=O)(=O)NCCc2cn3nc(C)c(C)nc3n2)cc1C,44.7µM*,-10.1%,2.7%
COc1ccc2c(CC(=O)OCC(=O)Nc3sc4c(c3C#N)CCC(C)C4)coc2c1 (stereo unspecified),-13.1%,-22.7%,?
COc1ccccc1C(CCN(Cc1cccs1)C(C)=O)c1ccco1 (stereo unspecified),12.6µM*,39.9%,?
Cc1cc(C)cc(NC(=O)C2CCN(c3nc4ccccc4nc3C(F)(F)F)CC2)c1,-2.5%,.,3.2%
Cc1ccc(S(=O)(=O)CCC(=O)Nc2ccccc2N2CCCC2)cc1,-24.2%,-21.0%,0.0%
O=C(CSc1nc2ccccc2n1CCc1ccccc1)c1ccc(O)c(O)c1,-26.5%,15.8µM*,2.0%
CCOc1ccccc1NC(=O)Nc1cnccn1,-0.5%,-22.3%,-1.1%
CC1CCCCN1C(=O)CSc1nnc(-c2ccco2)n1CC1CCCO1 (stereo unspecified),?,-13.7%,-13.5%
SMILES,Sm TGR inh,AmpC no deterg,AmpC inh detg
N#Cc1c(-c2ccncc2)cc(-c2ccc(F)cc2)nc1N,-15.1%,-13.5%,2.7%
Cc1ccc(S(=O)(=O)c2nc(-c3ccccc3)oc2N2CCN(c3ccccc3)CC2)cc1,8.5%,.,24.0%
Cc1ccc(NC(=O)C2(c3cccs3)CCOCC2)cc1C,-16.6%,-13.2%,1.1%
Cc1ccc2c(c1)c1c3n2CCN=C3CCC1,-20.5%,-23.1%,-12.3%
CC1CCN(C(=O)c2[nH]cnc2C(=O)Nc2ccon2)CC1,39.8µM*,-7.6%,6.2%
COc1cccc(C(=O)N2CCC(N3CC(C)OC(C)C3)CC2)c1 (stereo unspecified),-10.6%,-13.7%,-1.5%
O=C(Cc1ccccc1)NC1CCN(Cc2ccccc2)CC1,55.6%,-8.6%,0.5%
COc1cc(NC(=O)CN2C(=O)NC(C)(CC(C)C)C2=O)cc(OC)c1 (stereo unspecified),1.7%,0.891µM*,1.6%
CC(SCc1ccccc1)C(=O)Nc1ccccc1F (stereo unspecified),0.0%,-18.0%,0.2%
CC(C)C1Nc2ccc(S(N)(=O)=O)cc2C2C=CCC21 (stereo unspecified),12.6µM*,-48.4%,-2.3%
O=c1c2ccccc2ncn1-c1ccc(Br)cc1[N+](=O)[O-],2.4%,1.5%,?
CCC(C)/C=C(C)/C=C/C1=CC2=C(Cl)C(=O)C(C)(OC(C)=O)C(=O)C2=CO1 (stereo unspecified),-21.0%,72.4%,5.1%
Cc1ccc(S(=O)(=O)N2CCN(CCNC(=O)C(=O)NCc3ccccc3)CC2)cc1,-4.3%,33.1%,-0.4%
COc1ccc(C(c2nnnn2C(C)(C)C)N2CCN(c3nc4ccccc4s3)CC2)cc1 (stereo unspecified),-13.9%,84.1%,-5.5%
CC(=O)Nc1ccc(S(=O)(=O)Nc2ccccc2C(=O)N2CCCCCC2)cc1,9.2%,-3.6%,3.8%
CCCCOc1ccc(C(=O)N/C(=C\c2ccc(OC)cc2)C(=O)OCc2ccco2)cc1,8.5%,-15.7%,-6.7%
CCCn1nc(NC(=O)c2ccco2)c2cc3cc(C)ccc3nc21,11.2µM*,50.0%,0.5%
COc1ccc2c(c1)c1ccc3c(c1n2C)C(=O)C=CC3=O,1.26µM*,-48.1%,3.0%
CC(=O)NCc1ccc2[nH]c(C)cc2c1,39.8µM*,-12.7%,?
COc1ccc(S(=O)(=O)N2CN(Cc3ccco3)c3nc4ccccc4nc32)cc1,11.2µM*,-19.5%,1.6%
Cc1cccc(C(=O)NNC(=O)c2cccc(C)c2)c1,8.3%,-8.7%,0.9%
O=C(O)CCCNC(=O)OCc1ccccc1,15.5%,-7.2%,?
COCCc1nn2c(=O)cc(COC(=O)c3ccc(Br)cc3)nc2s1,89.1µM*,.,21.2%
Cc1ccc2oc(-c3ccc(C)c(NC(=O)/C=C/c4ccc(Cl)cc4)c3)nc2c1,-11.9%,.,-4.3%
CC(C)c1cc2c(c(O)c1O)[C@@]13CCCC(C)(C)C1CC2OC3=O (stereo partly specified),2.82µM*,-45.9%,?
SMILES,Sm TGR inh,AmpC no deterg,AmpC inh detg
CCOC(=O)c1c(C)oc(NC(=O)CCl)c1C(=O)OCC,14.1µM*,-4.3%,-2.5%
Cc1ccc(NC(=O)CN2C(=O)S/C(=C/c3ccc(O)c([N+](=O)[O-])c3)C2=O)cc1C,-20.1%,-48.7%,50.1µM*
NS(=O)(=O)c1ccc(Nc2ccc3nonc3c2[N+](=O)[O-])cc1,41.9%,-11.8%,4.6%
O=[N+]([O-])c1cc(C2Nc3cccc4cccc(c34)N2)ccc1Cl,-25.6%,-39.4%,-6.6%
CO/N=C(\CCC(=O)O)c1cccs1,0.0%,-2.9%,-1.1%
C#CCOCCOCCOCCNc1nc(N2CCN(C(=O)[C@H](CCCCN)n3cc([C@@H](N)C(C)CC)nn3)CC2)nc(N2CCN(C(=O)[C@H](CCCCN)n3cc([C@@H](N)CC(C)C)nn3)CC2)n1 (stereo partly specified),39.8µM*,129.0%,11.5%
NC(=O)c1nsc(C(=O)N(c2cccc(F)c2)C(C(=O)NCc2ccccc2)c2ccc(O)cc2)c1N (stereo unspecified),?,7.94µM*,-6.5%
